Values joined by “and” are separate entries in the source; they are usually repeats but may differ in a detail not shown here. Equal entries are not always repeated. Results filed as inconclusive are left out. Active and inactive are the calls of the source. The call rests on the fitted dose curve.

From PubChem BioAssay (Tox21) come the findings set out here.
Potency means the concentration at half of the fitted maximal effect.

The nature of this test: qHTS assay to identify small molecule agonists of the AP-1 signaling pathway - cell viability counter screen (AID 1159525). Further: nearly all actives have a fitted effect of over 55% in size. The settings on record: ME-180 (cervical carcinoma) AP-1-bla cells viability, ATP luminescence, 5 h; series mostly up to 76.8 µM; viability change, negative = cytotoxic: at the top concentration. The source says: National Center for Advancing Translational Sciences [NCATS]
NIH Chemical Genomics Center [NCGC]
U.S. Environmental Protection Agency [EPA]
National Institutes of Environmental Health Sciences [NIEHS]
National Toxicology Program [NTP]
U.S. Food and Drug Administration [FDA]
Activator protein-1 (AP-1), a transcription factor, plays an important role in tumor genesis by regulating genes involved in cell proliferation, differentiation, apoptosis, and angiogenesis. AP-1 activity is induced by a complex network of signaling pathways that involves extracellular signals, such as growth factors. The AP-1 protein complex formed from c-Fos and c-Jun binding to the AP-1 response element results in transcriptional activation of genes containing such elements within their promoter.
Low molecular weight molecules have been discovered and developed to modulate various components of these signaling pathways, for example, MAP kinase inhibitors. However, many points of pathway modulation remain untested due to the lack of chemical probes making this signaling locus of general interest.
Using a beta-lactamase reporter-gene under control of the AP-1 response element, a cell-based assay [CellSensor(TM) AP-1-bla ME-180 developed by Invitrogen Corp.] was used to measure EGF-induced signaling. The Tox21 10K library compounds were measured for their ability to positively modulate the action of EC50 EGF on reporter gene activity. Compounds were screened in a 15-pt titration series in 1536-well format. The cytotoxicity of the Tox21 compound library against this cell line was tested in parallel by measuring the intra cellular ATP content in the same wells.
Tox21 Assay Protocol Summary:
2500 cells/5uL in Opti-MEM medium containing 0.5% dialyzed FBS, 0.1 mM NEAA, 1 mM sodium pyruvate and 10 mM HEPES was dispensed into 1536-well black wall/clear bottom plates using a Multidrop dispenser and cells were cultured at 37 degrees Celsius overnight. Next day 23 nL of compounds dissolved in DMSO, positive controls or DMSO were delivered to each well using a pin tool. The plates were incubated at 37 degrees Celsius for 5 hours. 1 uL of LiveBLAzerTM B/G FRET substrate (Solution A+B+C+D) was added to each well using a Flying Reagent Dispenser. After incubated at room temperature for 2.5 hours the plates were measured on an EnVision plate reader at Excitation 405nm, Emission1=460nm and Emission 2=530nm. The %Activity was determined from the ratio of 460nm/530nm.
After the plates were read for Beta-Lactamase assay on Envision; 3 ul Cell Titer Glo (Promega) was added to measure the cytotoxicity and the plates were then incubated at RT in dark for 30 min. The luminescence was read on ViewLux (Perkin Elmer, Shelton, CT) using 6 sec exposure. ViewLux data was expressed as relative luminescence units.
For primary data analysis, raw plate reads for each titration point were first normalized relative to […] EGF control (100%) and DMSO only wells (basal, 0%).
For primary data analysis for viability assay, raw plate reads for each titration point were first normalized Tetra n-octyl ammonium bromide control (-100%) and DMSO (control, 100%).
For the molecule `CC1COC(Cn2cncn2)(c2ccc(Oc3ccc(Cl)cc3)cc2Cl)O1` (stereo not drawn), the “viability change, negative = cytotoxic” value was -5.56% (inactive). On to `c1ccc2c(c1)Sc1ccccc1N2CC1CN2CCC1CC2` (stereo not drawn), for which the “viability change, negative = cytotoxic” value is -3.53% [at 35.3 µM] (inactive).

Turning to `Cc1ccc(N(SC(F)(Cl)Cl)S(=O)(=O)N(C)C)cc1`, the Potency was 30.9 µM (active).

For `ClC1=C(Cl)[C@]2(Cl)[C@@H]3[C@@H](Cl)[C@H]4O[C@H]4[C@@H]3C1(Cl)C2(Cl)Cl`, the Potency was 49 µM (active).

`ClC(Cl)=C(c1ccc(Cl)cc1)c1ccccc1Cl`: the “viability change, negative = cytotoxic” value is -17.1% (inactive).

As for `C[C@]12CC[C@@H](O)C[C@@H]1CC[C@@H]1[C@@H]2CC[C@]2(C)C(=O)CC[C@@H]12`, the Potency was 49 µM (active). For the molecule `O=C(Nc1ccccc1-c1ccc(Cl)cc1)c1cccnc1Cl`, the “viability change, negative = cytotoxic” value is -0.339% (inactive).

On to `N#Cc1cc([N+](=O)[O-])ccc1N`, for which the “viability change, negative = cytotoxic” value is 3.44% (inactive). As for `CNC(=O)Oc1cc(C)c(SC)c(C)c1`, the “viability change, negative = cytotoxic” value is -1.03% (inactive). Same read-out and setting: the result for `CCN(CC)C(=O)Cl` reads 2.38% (inactive).

`Cc1nnc2n1-c1sc(CCc3ccc(CC(C)C)cc3)cc1C(c1ccccc1Cl)=NC2C` (stereo not drawn): the Potency was 26.8 µM (active). On to `O=S(=O)(C(Cl)(Cl)Cl)C(Cl)(Cl)Cl`, for which the Potency is 49 µM (active).

For the molecule `Cc1cc(C(C)(C)c2ccc(O)c(C)c2)ccc1O`, the “viability change, negative = cytotoxic” value was -22.4% (inactive). Take `Nc1ccc([N+](=O)[O-])cc1`: the Potency is 38.9 µM (active). As for `O=[N+]([O-])c1c(Cl)c(Cl)cc(Cl)c1Cl`, the “viability change, negative = cytotoxic” value is -9.12% (inactive).

Regarding `CC(c1ccccc1)(c1ccc(O)cc1)c1ccc(O)cc1`, the Potency was 49 µM (active). For `O=C(c1ccccc1)C(Cl)Cl`, the “viability change, negative = cytotoxic” value was 3.04% (inactive).

Consider `Cc1cc(C)c(C(=O)P(=O)(c2ccccc2)c2ccccc2)c(C)c1`, for which the Potency was 38.9 µM (active). As for `OCC(c1ccc(Cl)cc1)c1ccc(Cl)cc1`, the Potency was 49 µM (active). On to `Oc1c(I)cc(I)cc1I`, for which the “viability change, negative = cytotoxic” value was 0.656% (inactive). For `CCOC(=O)C(O)(c1ccc(Cl)cc1)c1ccc(Cl)cc1`, the Potency was 44.1 µM (active) and 43.6 µM (active). As for `COc1cc(OC)c(OC)cc1C=O`, the “viability change, negative = cytotoxic” value was -0.21% (inactive).

Consider `OC(Cc1ccccc1Cl)(Cn1[nH]cnc1=S)C1(Cl)CC1` (stereo not drawn), for which the “viability change, negative = cytotoxic” value is 6.85% (inactive).
